# Source: PubChem BioAssay AID652257 (The Scripps Research Institute Molecular Screening Center, 2013)
# Among all 370,000 compounds or so, about 4,800 (1.3%) were called active. The sample holds actives, similar compounds and a random draw of the others, so the mix is not that of the screen. Unmarked numbers belong to inactive results.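 The calls were made as follows: active = inhibition above about 21% made by adding two undisclosed values (limit read from the data); inactive = the rest.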
# Target: Protein arginine N-methyltransferase 1 (Homo sapiens) (UniProt Q99873)
# Assay: human PRMT1 activity-probe blockers – biochemical, fluorescence polarization, primary screen (AID 652257)
# Conditions: recombinant PRMT1, activity-based probe fluorescence polarization; at 2.79 µM; stronger effect = higher value
# Protein arginine N-methyltransferase 1 (Homo sapiens), sequence (Q99873 whole entry, looked up): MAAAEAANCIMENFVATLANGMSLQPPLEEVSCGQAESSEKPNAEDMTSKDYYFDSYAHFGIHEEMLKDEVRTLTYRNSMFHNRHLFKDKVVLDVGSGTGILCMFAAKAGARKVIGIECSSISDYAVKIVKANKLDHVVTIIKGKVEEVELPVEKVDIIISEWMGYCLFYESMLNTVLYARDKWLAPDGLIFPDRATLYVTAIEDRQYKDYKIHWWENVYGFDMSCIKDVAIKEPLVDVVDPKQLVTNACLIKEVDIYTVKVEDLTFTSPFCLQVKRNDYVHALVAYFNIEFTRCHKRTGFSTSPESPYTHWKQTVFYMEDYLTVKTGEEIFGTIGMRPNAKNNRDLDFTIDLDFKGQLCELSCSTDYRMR
row,SMILES,inhibition
1,Cc1nc2sc(C(c3ccco3)N3CCOCC3)c(O)n2n1 (stereo unspecified),49.8% (active)
2,CSc1nsc(SCC(=O)Nc2cc(C(=O)O)ccc2C)n1,20.1%
3,COc1cccc(CSc2nnc(-c3cccnc3)n2Cc2ccccc2)c1,4.89%
4,CSCCNC(=O)c1ccc2nc(Cc3ccccc3F)oc2c1,3.93%
5,COc1ccc(NC(=O)CN(C)C(=O)c2cc(-c3ccc(C)o3)nc3ccccc23)cc1,26.9% (active)
6,N=c1c2c3c(sc2nc2n1CCCCC2)CCCC3,-1.83%
7,COC(=O)[C@@]12CCCCC3=C1N(CCC3)C(=O)[C@H]2CC(=O)NCc1cccc2ccccc12,0.96%
8,CC(=O)N1CCN(C(=O)c2cc(-c3ccc(Cl)s3)nc3ccccc23)CC1,2.92%
9,Cc1cccc(NC(=O)CSc2nnc(NC(=O)CN3CCOCC3)s2)c1,0.98%
10,COC(=O)[C@]12C[C@H](CC(=O)NCCc3ccccc3OC)C(=O)N(Cc3ccco3)C1=C[C@H](C(C)C)O[C@@H]2C1CC1,-1.39%
11,C#CCCN([C@H](C(=O)OC)C(C)C)S(=O)(=O)c1ccc(F)cc1Br,1.71%
12,Cc1nn(C)cc1N1C(=O)c2cccc3c(N)ccc(c23)C1=O,165% (active)
13,COc1ccc(C2CC(c3cccs3)=NN2c2nc(C)c(C(C)=O)s2)cc1OC (stereo unspecified),0.1%
14,COc1ccc(C(=O)Nc2ccc(-n3nncc3C(C)(C)C)cc2)cc1,1.48%
15,COC(=O)[C@]12C[C@H](CC(=O)N3CCN(C(=O)C4CC4)CC3)C(=O)N(CCC3=CCCCC3)C1=C[C@H](C(C)C)O[C@@H]2C1CC1,1.61%
16,COC(=O)[C@@]1(Sc2ccc(C)cc2)CC(=O)N(c2cccc(SC)c2)[C@@H]1c1ccccc1,4.3%
17,Cc1ccc(C(=O)CSc2nc3ccccc3c(=O)n2N)o1,6.79%
18,CCC(=O)Nc1ccc2c(c1)C(=O)N(C)[C@H]1CC[C@H](CC(=O)NCCOC)O[C@@H]1CO2,5.57%
19,Cc1cccc(N(CC(=O)N2CCCC2)S(C)(=O)=O)c1C,0.79%

row,SMILES,inhibition
1,Cc1cc2c(c(=O)n1Cc1ccco1)C(c1ccccc1)C(C#N)=C(N)O2 (stereo unspecified),36.6% (active)
2,O=C(Nc1c(-c2ccccc2)nc2c(Br)cc(Br)cn12)c1ccco1,0.75%
3,CC(=O)N1CC(C)c2scc(C)[n+]2-c2ccccc21 (stereo unspecified),53.9% (active)
4,CCOc1ccc(N(CC(=O)NCCc2ccc(F)cc2)S(=O)(=O)c2ccccc2)cc1,1.75%
5,CC(C)CNc1cccc2c1S(=O)(=O)N(Cc1cn(Cc3ccc(Cl)cc3)nn1)Cc1ccccc1O2,-5.99%
6,Cc1ccc(CNC(=O)CCS(=O)(=O)c2ccc3c(c2)CC(C)N3C(=O)C2CC2)o1 (stereo unspecified),35.6% (active)
7,O=C(COc1cc(Cl)c(Cl)cc1Cl)NCCc1ccccn1,-6.02%
8,COCCCNC(=O)CC1C[C@H](C(=O)N2CCCCC2)[C@@]2(CCc3ccccc3)c3[nH]c4ccccc4c3CCN2C1=O (stereo partly specified),-2.68%
9,COc1cc(C(=O)N/C(=C\c2cn(C)c3ccccc23)C(=O)N2CCOCC2)cc(OC)c1OC,4.22%
10,O=C(COC(=O)c1ccccc1C(=O)N1CCN(c2ccccc2)CC1)NCc1ccccc1,12.8%
11,COc1ccccc1NC(=O)CCN1CCN(c2ccc(Cl)cc2)CC1,1.94%
12,O=C(Nc1ccc(F)cc1)c1cccnc1N1CCOCC1,0.36%
13,O=S(=O)(NC1CC1)c1ccc(F)c(F)c1,0.17%
14,CCN(CC)C(=O)C(C)N1c2cccc3cccc(c23)S1(=O)=O (stereo unspecified),-0.89%
15,CC(=O)N1CCc2cc(S(=O)(=O)NCCC(=O)N3CCCC3)ccc21,0.09%
16,CC(NC(=O)c1cc(=O)[nH]c2ccccc12)c1ccc(F)cc1F (stereo unspecified),0.78%
17,N[C@@H](Cc1ccccc1)C(=O)N1CCC[C@@H]1C(=O)N1CCC2CCN(S(=O)(=O)c3ccccc3)CC21 (stereo partly specified),3.14%
18,O=C(C1CC(=O)N(c2ccc(F)cc2)C1)N1CCN(c2ccccc2)CC1 (stereo unspecified),-0.62%
19,Cc1c(C#N)c(NC(=O)c2ccccc2)n(Cc2ccccc2)c1C,-3.16%

row,SMILES,inhibition
1,O=S(=O)(NC1CC1)c1ccc2c3c(cccc13)CC2,-2.46%
2,CCOC(=O)C(Sc1ncc(C#N)c(N)n1)C(C)C (stereo unspecified),33.5% (active)
3,O=C(CSc1nnc(COc2ccccc2)n1-c1ccc(Cl)cc1)Nc1ccc2c(c1)OCO2,0.01%
4,NS(=O)(=O)c1ccc(NC(=O)COC(=O)c2c3c(nc4ccccc24)/C(=C\c2ccc4c(c2)OCO4)CCC3)cc1,139% (active)
5,O=C(NN1C(=O)C2C3C=CC(O3)C2C1=O)c1ccncc1 (stereo unspecified),3.88%
6,CCN(CC)C(=O)c1sc2nc(-c3ccccc3)ccc2c1N,23.1% (active)
7,O=C(CSc1nc2ccccc2nc1N1CCCCC1)N1CCN(S(=O)(=O)c2cccc([N+](=O)[O-])c2)CC1,0.86%
8,CCOc1ccc(NC(=O)CCCCCN2C(=O)[C@@H]3Cc4ccccc4CN3C2=O)cc1,0.46%
9,Cc1ccccc1N1CC(C(=O)Nc2nnc(SCCC3OCCO3)s2)CC1=O (stereo unspecified),5.12%
10,O=C(OCC(=O)N1CCCCCC1)c1cccc(Cl)c1Cl,-1.11%
11,O=C(NCc1ccco1)/C(=C/c1ccco1)NC(=O)c1ccccc1,7.1%
12,CCC(=C/c1sc2ccc3ccccc3c2[n+]1C)/C=C1\Sc2ccc3ccccc3c2N1C,75.6% (active)
13,Cc1cc2nc(-c3ccc(F)cc3)c(Cc3ccsc3)n2c(C)c1Br,1.03%
14,CCCCNC(=O)C[C@H]1C(=O)N(Cc2ccc(OC)cc2)C2=CCCC[C@@]21C(=O)OCC,2.73%
15,Clc1cccc(-c2nc3nc4ccccc4nc3n2Cc2ccco2)c1,34.2% (active)
16,CN(CCO)c1ccc(/C=N/Nc2nncc3ccccc23)cc1,-2.83%
17,COc1ccccc1-n1ccnc(SCC(=O)NC2CCCCC2)c1=O,1.07%
18,CCc1n[nH]c(=S)n1/N=C/c1c[nH]c2ccc(Br)cc12,29.8% (active)
